Our source for the outcome and AC50 values is PubChem BioAssay (EPA / NIEHS).

Test [1] in a line: ATG_CMV_CIS: Attagene CIS-FACTORIAL HepG2 Assay for human CMV (Internal Marker) (AID 2282928).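 Further: endpoint acts as a background internal control marker rather than a target.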 The note with it: HepG2 CMV promoter reporter, transcription factor profiling; actives raise or lower the signal. In outline:
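Cell system: HepG2, transiently transfected multiple reporter units under cis promoters. Exposure: 24 h. Detection: RT-PCR, FAM labeling, HpaI digestion, capillary electrophoresis. Analysis: bidirectional, DMSO baseline.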

Test [2] can be described thus: ATG_DR4_LXR_CIS: Attagene CIS-FACTORIAL HepG2 Assay for human Liver X Receptor (LXR), DR4 submotif (AID 2282929). The note with it: HepG2 Attagene DR4 cis-reporter, mRNA transcription; actives raise or lower the signal. In outline: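 HepG2 cells transiently transfected with cis-promoter-driven multiplexed reporter units (DR4 element) were dosed for 24 h. Reporter mRNA was quantified by RT-PCR, fluorescent primer extension, HpaI digestion and capillary electrophoresis; bidirectional fitting versus DMSO baseline.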

Test [3] concerns the target Aryl hydrocarbon receptor (Homo sapiens) (UniProt P35869). In words: ATG_Ahr_CIS: Attagene CIS-FACTORIAL HepG2 Assay for human Aryl Hydrocarbon Receptor (Ahr) (AID 2282930). The note with it: HepG2 AhR cis-factorial reporter transcription; actives raise or lower the signal. In outline: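 HepG2 cells transiently transfected with cis-element-driven multiplexed reporter units; endogenous AhR activity read as reporter mRNA 24 h after dosing, via RT-PCR, 6-FAM labelling, HpaI digestion and capillary electrophoresis. Bidirectional fit relative to DMSO.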

The nature of test [4]: ATG_AP_1_CIS: Attagene CIS-FACTORIAL HepG2 Assay for human Activator Protein 1 (AP-1) (AID 2282931). The following applies: HepG2 Attagene cis-factorial AP-1 reporter mRNA; actives raise or lower the signal. In outline:
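HepG2 cells transiently transfected with cis-element-driven multiplex reporter units; 24 h compound exposure. Reporter mRNA quantified by RT-PCR, FAM-labelled fragments resolved by capillary electrophoresis; bidirectional fit versus DMSO baseline.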

Test [5] can be described thus: ATG_AP_2_CIS: Attagene CIS-FACTORIAL HepG2 Assay for human Activator Protein 2 (AP-2) (AID 2282932). The following applies: HepG2 AP-2 cis-reporter, Attagene transcription factor profiling; actives raise or lower the signal. In outline:
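HepG2 cells transiently transfected with cis-element reporter units and exposed for 24 h. Reporter mRNA measured by RT-PCR, FAM labelling, HpaI digestion and capillary electrophoresis. Changes in either direction fitted relative to DMSO.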

Test [6] can be described thus: ATG_BRE_CIS: Attagene CIS-FACTORIAL HepG2 Assay for human Bone Morphogenetic Protein (BMP) Response Element (BRE) (AID 2282933). The note with it: HepG2 BMP response element reporter, Attagene transcription factor profiling; actives raise or lower the signal. In outline: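 HepG2 cells transiently transfected with CIS reporter units (endogenous TF activity, BMP response element), dosed 24 h. Reporter mRNA quantified by RT-PCR, fluorescent labelling and capillary electrophoresis; bidirectional fit vs DMSO baseline.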

For test [7], the target named is Retinoic acid receptor alpha (Homo sapiens) (UniProt P10276). In words: ATG_DR5_RAR_CIS: Attagene CIS-FACTORIAL HepG2 Assay for human Retinoic Acid Receptor Alpha (RARE), DR5 submotif (AID 2282934).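 On AC50: reporter responds to endogenous RAR alpha beta and gamma in HepG2 not RARA alone.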 The following applies: HepG2 Attagene cis-factorial RARE DR5 reporter, mRNA; actives raise or lower the signal. In outline:
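HepG2 cells transiently transfected with multiplexed reporter units; DR5 cis-element drives reporter through endogenous transcription factors. After 24 h dosing, reporter mRNA quantified by RT-PCR, fluorescent labeling, HpaI digestion and capillary electrophoresis; bidirectional fitting versus DMSO.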

Test [8] has as its target Transcription factor E2F1 (Homo sapiens) (UniProt Q01094). In words: ATG_E2F_CIS: Attagene CIS-FACTORIAL HepG2 Assay for human E2F Transcription Factor 1 (AID 2282935). The note with it: HepG2 Attagene cis-reporter, E2F reporter RNA transcripts; actives raise or lower the signal. In outline:
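Endogenous E2F1 activity read through cis-promoter reporter units transfected into HepG2. After 24 h compound treatment, reporter mRNA measured by RT-PCR, HpaI digestion and capillary electrophoresis. Bidirectional fit versus DMSO.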

Test [9] in a line: ATG_E_Box_CIS: Attagene CIS-FACTORIAL HepG2 Assay for human Enhancer Box (E-box) (AID 2282936). The following applies: HepG2 E-box cis-reporter transcription, actives raise or lower the signal. In outline: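 HepG2 cells transiently transfected with multiplexed cis-element reporter units, dosed 24 h; reporter mRNA quantified by RT-PCR, 6-FAM labelling, HpaI digestion and capillary electrophoresis. E-box (USF1) signal fitted bidirectionally vs DMSO.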

Test [10] in a line: ATG_M_61_CIS: Attagene CIS-FACTORIAL HepG2 Assay for M61 Transcription Factor (Internal Marker) (AID 2282937). The note with it: HepG2 Attagene CIS-FACTORIAL M61 internal marker reporter; actives raise or lower the signal. In outline: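 HepG2 cells transiently transfected with cis-element-driven multiple reporter transcription units, dosed for 24 h. Reporter mRNA measured by RT-PCR, 6-FAM primer-extension labelling, HpaI digestion and capillary electrophoresis; bidirectional fit versus DMSO baseline.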

“And” between values parts separate entries of the source, which are not always exact repeats. Equal entries are not always repeated. Some structures have more than one record in an assay (separate samples or runs), and their calls can disagree. The source made the active and inactive calls. How the source made its calls: active means hit-call score of the fitted dose curve at least 0.9, where 1 is the maximum; inactive means score below 0.9.

Transcription factor E2F1 (Homo sapiens), sequence (Q01094 whole entry, looked up): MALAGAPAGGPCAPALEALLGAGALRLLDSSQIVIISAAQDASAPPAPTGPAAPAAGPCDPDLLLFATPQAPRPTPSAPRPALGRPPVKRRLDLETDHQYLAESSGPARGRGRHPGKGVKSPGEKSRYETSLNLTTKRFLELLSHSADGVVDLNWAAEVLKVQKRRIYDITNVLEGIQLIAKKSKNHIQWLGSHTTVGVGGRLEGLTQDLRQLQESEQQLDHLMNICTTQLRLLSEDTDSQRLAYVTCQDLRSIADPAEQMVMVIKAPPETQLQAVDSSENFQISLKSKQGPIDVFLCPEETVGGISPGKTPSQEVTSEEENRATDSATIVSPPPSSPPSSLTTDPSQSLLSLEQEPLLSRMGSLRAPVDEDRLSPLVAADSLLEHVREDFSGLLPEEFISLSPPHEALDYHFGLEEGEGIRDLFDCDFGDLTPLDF
Aryl hydrocarbon receptor (Homo sapiens), sequence (P35869 whole entry, looked up): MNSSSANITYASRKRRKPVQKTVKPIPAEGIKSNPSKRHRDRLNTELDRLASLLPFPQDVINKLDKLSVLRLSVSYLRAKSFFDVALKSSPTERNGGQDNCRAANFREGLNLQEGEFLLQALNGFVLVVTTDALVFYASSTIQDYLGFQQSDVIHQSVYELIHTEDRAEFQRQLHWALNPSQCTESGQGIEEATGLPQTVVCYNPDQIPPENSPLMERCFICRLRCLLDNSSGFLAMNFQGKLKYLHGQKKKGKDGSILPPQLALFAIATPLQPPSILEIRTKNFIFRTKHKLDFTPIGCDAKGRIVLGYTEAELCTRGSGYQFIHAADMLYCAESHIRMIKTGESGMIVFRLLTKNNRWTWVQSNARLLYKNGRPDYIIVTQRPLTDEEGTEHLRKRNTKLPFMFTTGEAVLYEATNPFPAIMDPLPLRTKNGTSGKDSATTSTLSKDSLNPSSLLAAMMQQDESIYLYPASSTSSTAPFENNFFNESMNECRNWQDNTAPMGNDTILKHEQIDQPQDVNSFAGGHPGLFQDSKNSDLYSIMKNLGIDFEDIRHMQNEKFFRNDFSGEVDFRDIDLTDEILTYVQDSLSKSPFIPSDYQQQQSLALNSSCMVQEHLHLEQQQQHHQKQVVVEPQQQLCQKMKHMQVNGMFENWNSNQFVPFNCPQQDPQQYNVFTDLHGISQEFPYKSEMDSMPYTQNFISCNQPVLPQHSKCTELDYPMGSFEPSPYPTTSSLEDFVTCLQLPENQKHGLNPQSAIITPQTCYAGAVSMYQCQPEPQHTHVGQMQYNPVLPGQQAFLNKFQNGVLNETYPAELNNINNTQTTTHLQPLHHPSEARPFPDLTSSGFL
Retinoic acid receptor alpha (Homo sapiens), sequence (P10276 whole entry, looked up): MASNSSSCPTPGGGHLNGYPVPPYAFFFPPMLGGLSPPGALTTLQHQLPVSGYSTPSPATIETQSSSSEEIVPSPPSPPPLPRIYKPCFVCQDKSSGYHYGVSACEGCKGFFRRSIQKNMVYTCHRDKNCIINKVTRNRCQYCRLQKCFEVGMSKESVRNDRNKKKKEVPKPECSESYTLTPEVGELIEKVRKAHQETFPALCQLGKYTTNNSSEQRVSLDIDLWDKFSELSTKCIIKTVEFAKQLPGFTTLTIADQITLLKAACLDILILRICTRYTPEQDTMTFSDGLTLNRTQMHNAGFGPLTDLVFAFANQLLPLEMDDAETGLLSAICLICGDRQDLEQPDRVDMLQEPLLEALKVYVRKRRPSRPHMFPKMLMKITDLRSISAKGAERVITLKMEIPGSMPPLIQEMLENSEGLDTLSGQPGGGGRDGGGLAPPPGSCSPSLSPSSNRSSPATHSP

In the case of `CC(C)c1cccc(C(C)C)c1O`, the compound was classed as inactive in [1], in test [2], in [3], in test [4], in test [5] and in test [6]. Besides, the compound was classed as inactive in test [7] and in [8].
With `COS(=O)(=O)c1ccc(C)cc1`, the compound was classed as inactive in test [1], in test [2], in test [3], in [4], in test [5] and in test [6]. Moreover, the call in test [7] and in test [8] was inactive.
Consider `CCOP(OCC)OCC`, for which the call in test [1], in test [2], in [3], in test [4], in test [5] and in test [6] was inactive. Besides, the call in test [7], in test [8], in [9] and in test [10] was inactive.
Regarding `CC(C)(c1ccccc1)c1ccc(O)c(C(C)(C)c2ccccc2)c1`, the concentration at half-maximal activity (AC50) (in general, the midpoint of the concentration-response curve, whichever way the signal moves) is 14.9 µM (active) in test [1], 7.38 µM (active) in [4], 2.85 µM (active) in test [7] and 16.9 µM (active) in [9]. The call in [2], in test [3], in test [5], in test [6], in test [8] and in [10] was inactive.
As for `N#CCCO`, the compound was classed as inactive in [1], in [2], in test [3], in test [4], in test [5] and in test [6]. Moreover, the result in [7], in [8], in test [9] and in test [10] was inactive.
As for `CC(C)(OO)c1ccccc1`, the compound was called inactive in test [1], in test [2], in test [3], in test [4], in test [5] and in test [6]. For the same compound, the compound was called inactive in test [8] and in test [10]. Moreover, the AC50 in test [7] is 48.2 µM (active); in [9], 55.2 µM (active).
On to `Nc1ncc([N+](=O)[O-])s1`, for which the compound was classed as inactive in [1], in test [2], in test [4], in [5], in test [6] and in test [7]. For the same compound, the call in test [8] and in test [9] was inactive. The concentration at half-maximal activity (AC50) in test [3] was 62 µM (active).
Consider `CC(=O)[O][Hg][c]1ccccc1`, for which the compound was classed as inactive in test [1], in test [2], in [3], in [4], in test [5] and in test [6]. Also, the outcome in test [8], in [9] and in test [10] was inactive. In test [7], the AC50 is 1.24 µM (active).
Consider `CCCCCCCCc1ccc(O)cc1`, for which the compound was classed as inactive in test [1], in [2], in [3], in test [5], in test [6] and in test [7]. Moreover, the call in [8], in test [9] and in [10] was inactive. Besides, the AC50 in [2] is 11.2 µM (active).
As to `CC(C)(c1ccc(OCC2CO2)cc1)c1ccc(OCC2CO2)cc1` (stereo not given), the AC50 in [1] is 49.2 µM (active); in test [2], 25.9 µM (active); in test [4] it was 53.9 µM (active); in [9], 52.4 µM (active). Besides, the outcome in test [3], in test [5], in test [6], in test [7], in test [8] and in test [10] was inactive.
In the case of `C[C@@H](Oc1ccc(Cl)cc1Cl)C(=O)O`, the result in test [1], in test [2], in [3], in [4], in test [5] and in [6] was inactive. In addition, the outcome in [7], in test [8], in test [9] and in [10] was inactive.
Consider `O=C(c1ccccc1)C(Cl)Cl`, for which the AC50 in test [1] was 28.7 µM (active); in test [2] it was 8.03 µM (active); in test [4], 53.4 µM (active); in test [9] it was 10.9 µM (active). Also, the compound was classed as inactive in [3], in [5], in [6], in test [7], in test [8] and in test [10].
As for `CC(C)(C)CC(C)(C)c1ccc(O)cc1`, the AC50 in [1] was 17.1 µM (active) and 18 µM (active); in [2] it was 14.4 µM (active). In addition, the outcome in [1], in test [2], in [5], in test [6], in test [8] and in [10] was inactive.
For `CCOP(=S)(OCC)Oc1ccc(S(C)=O)cc1` (stereo not given), the outcome in [1], in test [2], in [4], in test [5], in test [6] and in [7] was inactive. The compound was called inactive in test [8], in test [9] and in test [10]. Besides, in test [3], the AC50 was 32.5 µM (active).
With `O=C(Cc1ccccc1)c1ccccc1`, the call in test [1], in [2], in test [3], in test [4], in [5] and in test [6] was inactive. The call in test [7], in [8], in [9] and in test [10] was inactive.
Take `CCOP(=S)(OCC)SCSP(=S)(OCC)OCC`: the compound was classed as inactive in [1], in [2], in test [3], in test [4], in test [5] and in test [6]. The compound was called inactive in test [7], in [8], in test [9] and in [10].
In the case of `CCOP(=S)(OCC)SCCS(=O)(=O)CC`, the outcome in test [1], in test [2], in [3], in test [4], in test [5] and in test [6] was inactive. Moreover, the result in test [7], in [8] and in [9] was inactive.
On to `Nc1cccc(Cl)c1`, for which the compound was called inactive in test [1], in [2], in [3], in test [4], in [5] and in test [6]. The outcome in test [8], in test [9] and in test [10] was inactive.
As for `COC(=O)c1sccc1S(=O)(=O)NC(=O)Nc1nc(C)nc(OC)n1`, the compound was called inactive in test [1], in [2], in [3], in test [4], in test [5] and in [6]. Moreover, the compound was called inactive in test [7], in test [8], in test [9] and in test [10].
`C[C@]12CC[C@H](O)CC1=CC[C@@H]1[C@@H]2CC[C@]2(C)C(=O)CC[C@@H]12`: in test [1], the AC50 was 27.7 µM (active). Moreover, the call in test [2], in [3], in test [4], in [5], in test [6] and in test [7] was inactive. Also, the compound was called inactive in test [8], in test [9] and in test [10].
In the case of `CCC(C)c1cccc(C(C)CC)c1O` (stereo not given), the result in test [1], in test [2], in [3], in test [4], in [5] and in test [6] was inactive. The compound was called inactive in test [7], in test [8] and in [10].
